Experimental data: PubChem BioAssay (NCATS)
Inconclusive results are not listed. Active and inactive are the calls of the source. Calls come from the whole dose curve; as a rule, active = well fitted inhibition curve with a large enough effect; inconclusive = small, poorly fitted or top-dose-only effect; inactive = flat fitted curve, though single readings scatter. Where a SMILES comes first, the peptide text is derived from it. The star is where a group is joined. Hexanoyl = CCCCCC(=O)*; PhAc = O=C(Cc1ccccc1)*

Tests used:
CRL-7250 = normal cell line; assay: Cytotoxic Profiling of Annotated Libraries Using Quantitative High-Throughput Screening (AID 1296008); settings: Five cell lines viability, CellTiter-Glo ATP luminescence, 48-72 h; max response: stronger effect = lower value; for max response: % is set by controls: 0 for no effect and ±100 for the full control effect
How it was run: (§1)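 Cytotoxicity was measured as CellTiter-Glo ATP luminescence, read after 10 min at room temperature. Compound treatment of the cells lasted 48 or 72 hr at 37 degrees Celsius in a qHTS format.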

HEK293 = assay: as above; settings: Five cell lines viability, CellTiter-Glo ATP luminescence, 48-72 h; max response: stronger effect = lower value
How it was run: as §1

HaCat [1] = assay: as above; settings: Five cell lines viability, CellTiter-Glo ATP luminescence, 48-72 h; max response: stronger effect = lower value
How it was run: as §1

KB-3-1 = assay: as above; settings: Five cell lines viability, CellTiter-Glo ATP luminescence, 48-72 h; max response: stronger effect = lower value
How it was run: as §1

NIH3T3 = assay: as above; settings: Five cell lines viability, CellTiter-Glo ATP luminescence, 48-72 h; max response: stronger effect = lower value
How it was run: as §1

HACAT [2] = assay: qHTS assay to identify novel small-molecules to repurpose for Merkel cell carcinoma treatment (AID 1296009); settings: MCC and control cell lines, CellTiter-Glo viability, 72 h; at 44.8 µM (top of the series) unless noted
How it was run: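 After compound transfer in DMSO, plates were kept 72 hr at 37 degree celsius. Luminescent ATP signal from CellTiter-Glo served as viability measure, normalized against DMSO and no-cell controls.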

Measured: max response
Note: nearly all actives have a fitted effect of over 60% in size.

CC(C)(O)C1OC1C1=CC(=O)C2(C)OC2C1O (stereo unspecified)
inactive: CRL-7250 | HEK293 -1.71% | HaCat [1] | KB-3-1 | NIH3T3 3.09% | HACAT [2]

COc1cc(O)c2c(c1)C1(OC2=O)C(C)=CC(=O)C1O (stereo unspecified)
inactive: CRL-7250 | HEK293 -12.8% | HaCat [1] | KB-3-1 7.65% | NIH3T3 4.25% | HACAT [2]

CC1(C)CC[C@]2(C(=O)O)CC[C@]3(C)C(=CCC4[C@@]5(C)CC[C@H](O)C(C)(C)C5CC[C@]43C)C2C1 (stereo partly specified)
inactive: CRL-7250 | HEK293 -9.46% | HaCat [1] | KB-3-1 2.08% | NIH3T3 -3.2% | HACAT [2] inactive [at 17.4 µM]

C/C=C(\C)C(=O)OC1C2(O)CC3=C4CC(=O)OC(c5ccoc5)C4(C)CCC3C(C)(C2=O)C(C(OC(C)=O)C(=O)OC)C1(C)C (stereo unspecified)
inactive: CRL-7250 | HEK293 -2.36% | HaCat [1] | KB-3-1 -3.65% | NIH3T3 1.4% | HACAT [2] inactive [at 17.4 µM]

CC1(C)CC[C@]2(C(=O)O)CC[C@]3(C)C(=CCC4[C@@]5(C)C[C@@H](O)[C@H](O)[C@@](C)(CO)C5CC[C@]43C)C2C1 (stereo partly specified)
inactive: CRL-7250 | HEK293 2.88% | HaCat [1] | KB-3-1 -4.17% | NIH3T3 -3.06% | HACAT [2] inactive [at 17.4 µM]

CCCCCC(=O)N1CCC[C@H]1C(=O)N[C@@H](Cc1ccc(O)cc1)C(=O)OC (Hexanoyl-Pro-Tyr-OMe)
inactive: CRL-7250 1.02% | HEK293 4.39% | HaCat [1] | KB-3-1 -0.528% | NIH3T3 -4.54% | HACAT [2]

CCc1nn(CCO)c(CC)c1Oc1cc(C#N)cc(C#N)c1
inactive: CRL-7250 | HEK293 2.02% | HaCat [1] | KB-3-1 | NIH3T3 -3.44% | HACAT [2]

OC[C@@]1(O)CO[C@H](OC[C@H]2O[C@@H](OCCc3ccccc3)[C@H](O)[C@@H](O)[C@@H]2O)[C@@H]1O
inactive: CRL-7250 -3.48% | HEK293 -5.84% | HaCat [1] | KB-3-1 -0.728% | NIH3T3 5% | HACAT [2] inactive [at 17.4 µM]

COC(=O)[C@H](c1ccccc1Cl)N1CCC2SC(=O)C=C2C1 (stereo partly specified)
inactive: CRL-7250 -4.86% | HEK293 -11.7% | HaCat [1] | KB-3-1 7.5% | NIH3T3 -12.1% | HACAT [2]

CC(C)NC(=O)c1ccc(C#Cc2ccncc2)cn1
inactive: CRL-7250 -8.3% | HEK293 -19.1% | HaCat [1] | KB-3-1 | NIH3T3 | HACAT [2]

C=C1CCC2C(C)(C)CC(O)CC2(C)C1CCC(C)CC(=O)O (stereo unspecified)
inactive: CRL-7250 -5.49% | HEK293 1.49% | HaCat [1] | KB-3-1 -5.43% | NIH3T3 -0.43% | HACAT [2]

C[C@@H]1O[C@@H](O[C@H]2[C@H](O)[C@@H](O[C@@H]3O[C@H](CO)[C@H](O)[C@H](O)[C@H]3O)[C@H](O[C@H]3CC[C@@]4(C)C(CC[C@]5(C)C4CC=C4[C@@H]6CC(C)(C)CC[C@]6(C(=O)O[C@@H]6O[C@H](CO)[C@@H](O)[C@H](O)[C@H]6O)CC[C@]45C)C3(C)C)O[C@@H]2C(=O)O)[C@H](O)[C@H](O)[C@H]1O (stereo partly specified)
inactive: CRL-7250 -0.719% | HEK293 0.183% | HaCat [1] | KB-3-1 9.11% | NIH3T3 -6.48% | HACAT [2] inactive [at 9.27 µM]

COc1ccc(C2(O)c3c(ccc4c3OC(C)(CCC=C(C)C)C=C4)NC(=O)C2OC)cc1 (stereo unspecified)
inactive: CRL-7250 | HEK293 -6.81% | HaCat [1] | KB-3-1 5.8% | NIH3T3 | HACAT [2] inactive [at 17.4 µM]

CCOC(=O)CNC(=O)[C@@H]1CCCN1C(=O)Cc1ccccc1 (PhAc-Pro-Gly-OEt)
inactive: CRL-7250 -0.853% | HEK293 4.73% | HaCat [1] | KB-3-1 5.86% | NIH3T3 -14.5% | HACAT [2]

CC/C=C/C=C/C1(C)OC(CC(CO)OC)=CC1=O (stereo unspecified)
inactive: CRL-7250 -6.3% | HEK293 -18.9% | HaCat [1] | KB-3-1 | NIH3T3 1.62% | HACAT [2]

COc1cc(O)cc2c1C(=O)OC(C)C2 (stereo unspecified)
inactive: CRL-7250 4.54% | HEK293 4.69% | HaCat [1] | KB-3-1 3.07% | NIH3T3 -0.229% | HACAT [2]
